Screens deposited in PubChem BioAssay by several laboratories.
LGR2 inh: inhibitors of bursicon-induced LGR2 CRE-luciferase signal, primary screen, cell-based, HEK293, CRE-luciferase reporter, bursicon stimulation. bursicon-stimulated, 4 h. 0.35% of 380,000 active. AID 720647, 2013. Drosophila bursicon receptor LGR2 (rickets). inhibition, % at 9.99 µM;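 active means drop in luminescence signal, shown as inhibition above about 50% in the replicate tests, limit read from the data, passing the limit was not always enough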;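 further: agonist challenge used bursicon conditioned medium at about half maximal strength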
CF NFkB inh: inhibitors of PAF-induced NF-kB signaling, primary screen, cell-based, GFP fluorescence, uHTS; KKLEB NF-kB-GFP reporter, GFP fluorescence overnight; inhibition, % at 5 µM; 0.86% of 360,000 active; AID 588850, 2011;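 active means at least 50% inhibition at 5 µM, scaled per plate between neutral and stimulator controls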;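 further: PAF is a Pseudomonas aeruginosa culture filtrate used as stimulus; plate controls were PAF-stimulated DMSO wells for no effect and unstimulated DMSO wells for full effect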
KKLEB cytotox: cytotoxicity in KKLEB CF airway cells, primary screen, cytotoxicity control for CF NF-kB inhibitor project, cell-based, uHTS, fluorescence assay plates | KKLEB CF airway cells viability, ATPlite luminescence, overnight; stronger effect = lower value; cells stimulated with P. aeruginosa culture filtrate | activity change (cytotoxicity), % at 5 µM | 0.36% of 360,000 active;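 active means corrected activity change at or below -50% at 5 µM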
TWEAK Fn14 block: inhibitors of TWEAK-Fn14 signaling, primary screen, luciferase reporter cells, uHTS. TWEAK-stimulated Fn14 reporter cells, luciferase luminescence, 8 h. inhibition, % at 10 µM. 2% of 360,000 active. AID 1159606, 2016; in the data active means inhibition above about 50%
TROY signal inh: inhibitors of TROY-driven NF-kB signaling, primary screen, Q293 LMP1-TROYcd cells, NF-kB luciferase, uHTS. 0.98% of 360,000 active. AID 1347056, 2019. Q293 LMP1-TROYcd NF-kB luciferase reporter, 4 h. inhibition, % at 10 µM;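 active means compounds whose plate-normalised and pattern-corrected inhibition of the luciferase reporter signal at the single screening dose is 50% or more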
EWS-Fli block: EWS/Fli-driven NR0B1 reporter inhibitors, primary screen, A673 cells, NR0B1 luciferase, luminescence, MLPCN library. 0.67% of 350,000 active. inhibition, % at 12.6 µM. viability-normalised;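 active means mean inhibition of at least 50% after viability correction, with every replicate also passing that limit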;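 further: firefly luciferase signal divided by Alamar Blue viability fluorescence both relative to DMSO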
DNA binding: DNA binders by acridine orange displacement, dose response, counter-screen for EWS/Fli inhibitor project, biochemical, fluorescence polarization, cherry-pick. shares compounds with EWS-Fli block. salmon sperm DNA acridine orange fluorescence polarization. AC35, µM (titrated, usually from 68 µM), inactives show top-dose activity change, negative = DNA binding. 2% of 640 active;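 active means fitted curve reaches a 35% signal fall AC35 below twice the sample's top valid tested dose, actives reach about 48 µM in these data; inactive means the rest, including activity in the rising direction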;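 further: lower polarization ratio signals compound binding to DNA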
Active calls of the source: *; nt = no result shown; ! = a repeat was not active. A selection: hits, their analogues and other compounds. The true share with any hit is near 2.6%.

SMILES | LGR2 inh | CF NFkB inh | KKLEB cytotox | TWEAK Fn14 block | TROY signal inh | EWS-Fli block | DNA binding
O=C(O)c1ccccc1C(=O)Nc1ccc(Oc2ccc3ccccc3c2)cc1 | -80.7 | 10.2 | -8.6 | 21.3 | 28.5 | 57.7* | 0.5%
C=C(C(=O)c1ccccc1)C(C(=C)C(=O)c1ccccc1)c1ccc(OC)cc1 | nt | 35.9 | -18.6 | 93.3* | 6.4 | 78.3* | -11.2%
Cc1ccc(N2C(=O)c3cccc4c(N)ccc(c34)C2=O)c2cccnc12 | -1.2 | -113.9 | -9.7 | 25.6 | -2.2 | 59.8* | -6.2%
O=C(COC(=O)c1ccc[nH]c1=O)Nc1ccc(N2CCCCC2)cc1 | -6.9 | -1.3 | 0.0 | 87.5* | 56.0* | 75.4* | -10.7%
Cc1cc2occ(CC(=O)N(C)CC(=O)Nc3c(C)cccc3C)c2cc1C | -14.8 | -0.9 | -6.4 | -12.2 | -8.4 | 1.3 | nt
COC(=O)CC1(C(=O)OC)Oc2ccc(Br)cc2C(=O)N1c1cccc(Cl)c1Cl (stereo unspecified) | 19.7 | 45.1 | -22.1 | 27.3 | 20.9 | 63.7* | -8.0%
COc1ccc(/C=C2\SC(=S)N(CCCC(=O)Nc3ccc(O)cc3)C2=O)cc1 | -45.0 | -23.7 | 5.1 | 5.6 | 17.4 | 60.7* | -10.6%
C[C@H](O)C#Cc1ccc2c(c1)O[C@@H](CN(C)Cc1ccc(-c3ccccc3)cc1)[C@H](C)CN([C@@H](C)CO)S2(=O)=O | 20.0 | 36.0 | -17.1 | 36.1 | 6.5 | 67.1*! | -8.6%
COc1ccccc1NC(=O)N1CCCCN2[C@H](CO)[C@H](c3ccc(-c4cccc(C)c4)cc3)[C@H]2C1 | 20.9 | nt | nt | nt | nt | 61.4* | -5.7%
Brc1csc(C=Nc2ccc3c(c2)OCCOCCOCCOCCO3)c1 | -3.5 | -11.9 | -0.3 | -10.4 | 14.1 | nt | nt
OC(CNCC1CCCO1)Cn1c2ccc(Cl)cc2c2cc(Cl)ccc21 (stereo unspecified) | nt | 25.0 | -30.4 | 3.0 | -20.4 | nt | nt
O=C(NCC[C@H]1CC[C@@H](NS(=O)(=O)c2cccc(F)c2)[C@@H](CO)O1)C1CCCCC1 | 11.7 | nt | nt | nt | nt | 3.0 | nt
Nc1cc2[nH]c(=O)c3ccccc3c2cc1Br | 11.5 | -71.0 | 7.1 | -35.4 | -37.1 | -20.8 | nt
CN(C)CC#Cc1ccc([C@H]2[C@H]3CN(C(=O)Nc4cc(F)ccc4F)CCCCN3[C@H]2CO)cc1 | -5.1 | nt | nt | nt | nt | -4.5 | nt
C[C@@H]1CN([C@H](C)CO)C(=O)Cc2cc(NC(=O)Cc3ccccc3)ccc2O[C@@H]1CN(C)S(=O)(=O)c1ccc(Cl)cc1 | 5.7 | nt | nt | nt | nt | 3.5 | nt
N#CC1C=Cc2c(ccc3ccccc23)N1C(=O)c1ccccc1 (stereo unspecified) | -59.7 | 42.2 | -20.9 | 54.1* | -11.7 | 65.7* | -2.7%
C[C@@H]1CN([C@@H](C)CO)S(=O)(=O)c2ccc(C3=CCCC3)cc2O[C@@H]1CN(C)S(C)(=O)=O | -6.6 | nt | nt | nt | nt | -2.1 | nt
C[C@@H]1CCCCO[C@H](CN(C)Cc2ccc(C(=O)Nc3ccccc3N)cc2)[C@@H](C)CN([C@H](C)CO)C(=O)c2cc(NS(=O)(=O)c3ccc(Cl)cc3)ccc2O1 | 10.3 | nt | nt | nt | nt | 61.1* | -13.0%
C[C@@H]1CN([C@H](C)CO)S(=O)(=O)c2ccc(C#CCN(C)C)cc2O[C@@H]1CN(C)S(C)(=O)=O | -8.0 | nt | nt | nt | nt | 10.0 | nt
CC(C)C(C(=O)Nc1nccs1)c1ccccc1 (stereo unspecified) | nt | 1.0 | -7.2 | 4.6 | -14.4 | nt | nt
CCN1CCN(Cc2ccc(NC(=O)c3ccc(C)c(NC(=O)C4=NN(c5ccccc5)C(=O)C4)c3)cc2C(F)(F)F)CC1 | 0.0 | 14.6 | 4.7 | -11.1 | -2.3 | 1.6 | nt
COc1cccc(OC)c1C(=O)NCCc1ccccc1 | -1.0 | 8.8 | -10.1 | 7.1 | -10.1 | 7.3 | nt
COC(=O)COc1ccc(-c2nccc(-c3ccccn3)n2)cc1 | -21.7 | -5.5 | 2.1 | 60.7* | 8.6 | 53.8* | 4.0%
CNC[C@@H]1Oc2ccc(NC(=O)Cc3ccccc3)cc2C(=O)N([C@H](C)CO)C[C@@H]1C | 3.1 | nt | nt | nt | nt | -2.7 | nt
O=C(NCC1CCCCC1)[C@H]1[C@H](CO)[C@H]2Cn3c(ccc(-c4cncnc4)c3=O)[C@@H]1N2 | -1.4 | nt | nt | nt | nt | -7.4 | nt
SMILES | LGR2 inh | CF NFkB inh | KKLEB cytotox | TWEAK Fn14 block | TROY signal inh | EWS-Fli block | DNA binding
Cc1ccc(S(=O)(=O)Nc2ccc3c(c2)CC(=O)N([C@@H](C)CO)C[C@H](C)[C@H](CN(C)Cc2ccc(C(=O)O)cc2)O3)cc1 | 9.5 | nt | nt | nt | nt | -3.6 | nt
Cc1cccc(C)c1N=C1C(=O)Nc2ccccc21 | 3.7 | -2.8 | 1.0 | 19.7 | -9.6 | 30.7 | nt
O=C(Nc1ccccc1F)N1CCCCN2[C@H](CO)[C@H](c3ccc(/C=C/c4ccccc4)cc3)[C@H]2C1 | 4.4 | nt | nt | nt | nt | 76.1* | -8.0%
CCCN1C/C(=C/c2ccc3c(c2)OCO3)C(=O)/C(=C/c2ccc3c(c2)OCO3)C1 | -14.0 | -39.2 | 14.4 | 19.0 | -9.2 | 64.5* | -18.8%
O=C1Nc2ccccc2C1=Nc1ccccc1-c1ccccc1 | 2.9 | 10.1 | 6.8 | 15.7 | 6.7 | 54.8* | -4.6%
CC(Oc1cccc(Cl)c1)C(=O)NCCCCc1ccccc1 (stereo unspecified) | -19.2 | -3.5 | 7.5 | -8.0 | 0.5 | 87.4* | 1.0%
COc1ccc(NC(=O)N2CCCCN3[C@H](CO)[C@H](c4ccc(C#CCC(C)C)cc4)[C@H]3C2)cc1 | 2.6 | nt | nt | nt | nt | 72.6* | -2.2%
CCC(CC)C(=O)Nc1cc([N+](=O)[O-])ccc1Cl | 13.5 | -11.6 | -6.1 | 3.2 | 7.8 | -6.4 | nt
COc1ccc(CN(C)C[C@H]2Oc3ccc(NS(=O)(=O)c4cn(C)cn4)cc3C(=O)N([C@H](C)CO)C[C@@H]2C)cc1 | -5.6 | nt | nt | nt | nt | -3.3 | nt
O=C(O)c1ccccc1C(=O)Nc1ccc(Oc2cccc3ccccc23)cc1 | 18.3 | 7.1 | 19.8 | 87.8* | 71.0* | 85.7* | -8.5%
CC(C)c1cn(CC[C@@H]2CC[C@H](NC(=O)C3CCCCC3)[C@@H](CO)O2)nn1 | -0.2 | nt | nt | nt | nt | -0.8 | nt
COc1ccccc1N(/N=C1\Sc2ccccc2C1=O)C(C)=O | nt | -10.8 | 2.6 | 79.3* | 78.0* | 54.4* | -11.8%
CCOCC(=O)Nc1nc2ccc(C)cc2s1 | nt | 22.8 | -9.1 | 20.0 | 5.7 | nt | nt
